The values that follow come from PubChem BioAssay.

Experiment [1] is described as follows: E. coli DRC41 culture turbidity changes, primary screen, E. coli filamentation inducer project, strain DRC41, OD650, 48 h (AID 1152).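 Also: E. coli MC1000 strain DRC41 lacking acrAB efflux pump and sulA.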 To be noted: E. coli DRC41 (acrAB sulA), higher = more signal, called active from +8 up or from −8 down.
The nature of experiment [2]: small-molecule binders of probe aLefty1, primary screen, biochemical, small-molecule microarray, 635/667 nm fluorescence (AID 1153).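 Also: score merges spot fluorescence with signal-to-noise ratio from the scanned slide images.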 The following applies: higher = more signal.
Experiment [3] can be described thus: PSAC antagonists in infected red cells, primary screen, cell-based, P. falciparum Indochina, OD700, 1 h (AID 1154). To be noted: P. falciparum Indochina infected RBC osmotic lysis, higher = more signal, called active from +8 up or from −8 down.
The nature of experiment [4]: PSAC antagonists in infected red cells, primary screen, cell-based, P. falciparum Indochina, OD700, 2 h (AID 1155).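 Also: lysis reports solute entry through the parasite surface anion channel PSAC; channel blockers reduce lysis of infected cells.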 To be noted: P. falciparum Indochina infected erythrocytes, osmotic lysis OD700; higher = more signal, called active from +8 up or from −8 down.
The nature of experiment [5]: osmotic lysis modulators in infected erythrocytes, primary screen, PSAC antagonist project, cell-based, P. falciparum Indochina, OD700, 3 h (AID 1156). The following applies: higher = more signal, called active from +8 up or from −8 down.
The nature of experiment [6]: PSAC antagonists in infected red cells, primary screen, cell-based, P. falciparum Indochina, OD700, 18 h (AID 1157). To be noted: P. falciparum Indochina infected erythrocytes, osmotic lysis OD700, 18 h; higher = more signal, called active from +8 up or from −8 down.
Experiment [7] can be described thus: modulators of S6 phosphorylation in cells, primary screen, cell-based, A549, cytoblot, luminescence, serum-stimulated (AID 1158).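 Also: serum-stimulated A549 lung adenocarcinoma cells; signal is phosphorylated S6 detected by cytoblot immunostaining with HRP secondary.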 To be noted: A549 phospho-S6 cytoblot, 5 h, higher = more signal.
Experiment [8] deals with NADPH oxidase 2 (Homo sapiens) (UniProt P04839). Nature of the experiment: NOX2-dependent H2O2 signal modulators, primary screen, NOX inhibitor project, cell-based, HEK293-NOX2, PMA-stimulated, Amplex Red fluorescence (AID 1159). Also: test concentration not given here. To be noted: 45 min, higher = more signal, called active from +8 up or from −8 down.
The target of experiment [9] is NADPH oxidase 4 (Homo sapiens) (UniProt Q9NPH5). Briefly: NOX4-dependent H2O2 signal modulators, primary screen, NOX inhibitor project, cell-based, HEK293-NOX4, tetracycline-induced, Amplex Red fluorescence (AID 1160). To be noted: 45 min, higher = more signal, called active from +8 up or from −8 down.
Experiment [10] has as its target NADPH oxidase 5 (Homo sapiens) (UniProt Q96PH1). Briefly: NOX5-dependent H2O2 signal modulators, primary screen, NOX inhibitor project, cell-based, HEK293-NOX5, Amplex Red fluorescence (AID 1161). To be noted: HEK293-NOX5, ionomycin, 45 min, higher = more signal.

The source made the active and inactive calls.

Sequence of NADPH oxidase 5 (Homo sapiens) (Q96PH1 whole entry, looked up): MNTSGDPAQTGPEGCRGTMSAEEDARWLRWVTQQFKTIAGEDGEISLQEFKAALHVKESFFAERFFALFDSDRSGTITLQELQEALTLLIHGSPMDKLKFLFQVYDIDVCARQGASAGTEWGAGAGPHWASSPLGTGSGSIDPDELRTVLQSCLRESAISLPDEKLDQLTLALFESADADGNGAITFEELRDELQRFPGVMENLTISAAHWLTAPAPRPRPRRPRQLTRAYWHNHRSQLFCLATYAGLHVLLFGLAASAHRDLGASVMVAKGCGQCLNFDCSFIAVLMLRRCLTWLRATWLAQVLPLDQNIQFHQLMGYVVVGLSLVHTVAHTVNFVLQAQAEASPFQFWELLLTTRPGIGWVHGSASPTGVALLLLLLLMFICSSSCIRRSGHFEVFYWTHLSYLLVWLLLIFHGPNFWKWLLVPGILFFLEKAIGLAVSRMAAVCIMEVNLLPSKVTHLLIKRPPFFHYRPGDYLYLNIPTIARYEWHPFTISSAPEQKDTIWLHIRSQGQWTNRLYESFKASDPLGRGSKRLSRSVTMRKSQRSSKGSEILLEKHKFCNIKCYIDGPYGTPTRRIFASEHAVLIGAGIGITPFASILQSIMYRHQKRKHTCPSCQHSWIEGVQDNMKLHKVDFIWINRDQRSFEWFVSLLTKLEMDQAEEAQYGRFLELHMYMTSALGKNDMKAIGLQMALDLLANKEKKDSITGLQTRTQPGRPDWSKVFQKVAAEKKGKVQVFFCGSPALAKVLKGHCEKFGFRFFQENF
Sequence of NADPH oxidase 4 (Homo sapiens) (Q9NPH5 whole entry, looked up): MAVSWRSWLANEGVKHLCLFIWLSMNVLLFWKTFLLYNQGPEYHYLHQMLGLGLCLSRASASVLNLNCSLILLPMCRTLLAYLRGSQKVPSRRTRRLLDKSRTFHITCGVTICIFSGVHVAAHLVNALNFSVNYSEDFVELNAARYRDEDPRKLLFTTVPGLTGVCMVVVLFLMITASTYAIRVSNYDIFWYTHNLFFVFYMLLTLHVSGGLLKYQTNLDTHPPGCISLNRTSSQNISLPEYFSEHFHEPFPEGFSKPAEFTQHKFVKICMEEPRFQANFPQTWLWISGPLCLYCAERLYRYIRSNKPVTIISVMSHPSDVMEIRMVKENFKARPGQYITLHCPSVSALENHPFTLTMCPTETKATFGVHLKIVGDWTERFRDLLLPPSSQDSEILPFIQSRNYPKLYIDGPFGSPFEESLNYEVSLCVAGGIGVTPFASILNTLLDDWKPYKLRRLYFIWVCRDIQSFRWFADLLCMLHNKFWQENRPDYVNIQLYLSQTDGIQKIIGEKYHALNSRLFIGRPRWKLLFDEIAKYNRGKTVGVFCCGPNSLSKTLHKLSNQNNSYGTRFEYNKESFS
Sequence of NADPH oxidase 2 (Homo sapiens) (P04839 whole entry, looked up): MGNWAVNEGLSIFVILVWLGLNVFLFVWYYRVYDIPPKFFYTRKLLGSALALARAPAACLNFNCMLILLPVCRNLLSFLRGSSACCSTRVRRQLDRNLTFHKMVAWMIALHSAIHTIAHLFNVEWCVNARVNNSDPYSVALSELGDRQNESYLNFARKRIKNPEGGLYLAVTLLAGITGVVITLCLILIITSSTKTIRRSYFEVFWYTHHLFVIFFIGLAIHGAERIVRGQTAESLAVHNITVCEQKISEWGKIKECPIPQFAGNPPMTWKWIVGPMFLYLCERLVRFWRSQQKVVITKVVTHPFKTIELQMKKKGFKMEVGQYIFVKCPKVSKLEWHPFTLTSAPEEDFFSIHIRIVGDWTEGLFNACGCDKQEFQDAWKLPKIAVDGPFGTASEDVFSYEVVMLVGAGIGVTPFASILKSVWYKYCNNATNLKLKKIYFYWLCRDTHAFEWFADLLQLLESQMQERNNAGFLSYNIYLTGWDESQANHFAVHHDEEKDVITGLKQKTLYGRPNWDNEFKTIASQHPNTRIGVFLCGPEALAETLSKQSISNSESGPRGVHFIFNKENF

On to `CC(C)=CCCC(C)=CC(O)C1C=CC2C(=O)N(C)C(=O)C2N1Nc1ccccc1` (stereo not given), for which the z-score in experiment [1] is -1.5 (inactive); in [3] it was 7.27 (inactive); in experiment [4], 2.86 (inactive); in [5], 0.977 (inactive); in [6] it was 1.93 (inactive); in experiment [7], -0.595. Moreover, the results for the z-score in experiment [8], in experiment [9] and in [10] were -1.51 (inactive), -3.97 (inactive) and -1.98, respectively. The molecule further registered a composite z-score in experiment [2] of 0.525.

Consider `C=C[C@H](C)[C@@H](OC(=O)Nc1ccc(OC)cc1)c1ccc(O)c2ccccc12`, for which the z-score is -0.368 (inactive) in [1]; 3.54 (inactive) in experiment [3]; 0.265 (inactive) in experiment [4]; -0.122 (inactive) in experiment [5]; 0.132 (inactive) in [6]; -0.751 in [7]. Besides, the z-score in [8] is -5.53 (inactive); in experiment [9], -1.89 (inactive); in experiment [10], -0.55. For the same molecule, the composite z-score in [2] is 0.0903.

For the molecule `COCCOC(=O)N1C(=O)[C@@]2(c3ccccc31)[C@H](C(=O)N1CCc3cc(OC)c(OC)cc3C1)[C@H]1C(=O)O[C@H](c3ccccc3)[C@H](c3ccccc3)N1[C@@H]2c1ccc(OCCO)cc1`, the z-score is 1.12 (inactive) in experiment [1]; 5.69 (inactive) in [3]; 1.85 (inactive) in experiment [4]; 0.757 (inactive) in experiment [5]; 0.983 (inactive) in [6]; 0.0824 in experiment [7]. In addition, the z-score was 0.238 (inactive) in [8], 0.974 (inactive) in [9] and 1.19 in [10]. In addition, in [2], the composite z-score was 0.18.

For `CN(C)CCCC[C@@H]1NC(=O)[C@H]2C[C@@H](C(=O)NCCCCCCN)[C@@H](c3ccc(O)cc3)N2C1=O`, the z-score in experiment [1] was 0.51 (inactive); in experiment [3] it was 0.453 (inactive); in experiment [4] it was 0.374 (inactive); in experiment [5], 1.31 (inactive); in experiment [6], 0.0314 (inactive); in experiment [7], -0.24. Also, the z-score was 0.277 (inactive) in experiment [8], 0.236 (inactive) in [9] and 0.731 in experiment [10]. In experiment [2], this molecule registered a composite z-score of 1.5.

With `O=C1c2ccccc2[C@](Cc2ccccc2I)(C(=O)NCCN2CCOCC2)[C@H](c2ccc(CO)cc2)N1Cc1ccccc1Cl`, the z-score in experiment [1] was 0.065 (inactive); in experiment [3], 11.7 (active); in experiment [4], 1.47 (inactive); in [5], 1.01 (inactive); in experiment [6], 0.818 (inactive); in experiment [7], -0.0261. Moreover, the z-score is -0.136 (inactive) in experiment [8], 0.707 (inactive) in experiment [9] and 0.608 in [10]. This molecule registered a composite z-score in experiment [2] of 0.559.

Turning to `O=C1O[C@H](c2ccccc2)[C@H](c2ccccc2)N2[C@H]1[C@@H](C(=O)N1CCCCCCC1)[C@]1(C(=O)Nc3ccc(C#CCCO)cc31)[C@H]2c1ccccc1OCCO`, the z-score in experiment [1] is 0.609 (inactive); in experiment [3], 1.54 (inactive); in experiment [4] it was 1.19 (inactive); in [5], 2.13 (inactive); in experiment [6], 0.565 (inactive); in [7] it was -0.319. The results for the z-score in [8], in experiment [9] and in experiment [10] were 1.31 (inactive), 0.959 (inactive) and 1.67, respectively. In experiment [2], the composite z-score amounted to 2.89.

Turning to `COc1ccc(C#Cc2ccc3c(c2)[C@]2(C(=O)N3)[C@H](C(=O)Nc3nc4ccccc4s3)[C@H]3C(=O)O[C@H](c4ccccc4)[C@H](c4ccccc4)N3[C@@H]2c2ccc(O)cc2)cc1`, the z-score in [1] is 0.663 (inactive); in experiment [3], -0.383 (inactive); in experiment [4] it was 0.53 (inactive); in experiment [5], -6.71 (inactive); in experiment [6] it was 0.957 (inactive); in experiment [7] it was -0.249. Also, the z-score in [8] was 0.548 (inactive); in experiment [9], 0.792 (inactive); in [10], -2.5. The composite z-score in experiment [2] is 1.1.

In the case of `O=C1N(Cc2ccccc2)c2ccccc2[C@@H]2OC(c3ccc(OCCCO)cc3)=N[C@]12CCS(=O)(=O)c1ccccc1`, the z-score was -0.355 (inactive) in experiment [1]; 24.7 (active) in experiment [3]; 13.3 (active) in experiment [4]; 1.79 (inactive) in [5]; 1.57 (inactive) in experiment [6]; 0.0582 in experiment [7]. Moreover, the figures for the z-score in experiment [8], in experiment [9] and in experiment [10] were 0.22 (inactive), 1.32 (inactive) and 1.96, respectively. The molecule further gave a composite z-score in [2] of 0.387.

Turning to `CCCC=C(CCC)[C@@H](NC(=O)c1cccs1)c1ccc(C(F)(F)F)cc1`, the z-score in experiment [1] was -0.938 (inactive); in experiment [3] it was 3.15 (inactive); in [4], -0.119 (inactive); in experiment [5], 1.36 (inactive); in [6], -1.39 (inactive); in experiment [7] it was 1.42. For the same molecule, the z-score in experiment [8] was -4.56 (inactive); in experiment [9], -3.52 (inactive); in experiment [10], -2.77. This molecule also yielded a composite z-score in experiment [2] of 0.504.

Turning to `C[N+](C)(C)CCCCNC(=O)[C@H]1C[C@H]2C(=O)N3CCC[C@H]3C(=O)N2[C@H]1c1cccc(OCCO)c1`, the z-score in [1] was 0.364 (inactive); in experiment [3], 3.34 (inactive); in experiment [4], 0.503 (inactive); in experiment [5] it was -0.78 (inactive); in experiment [6], 0.277 (inactive); in experiment [7] it was -0.555. The z-score in experiment [8] is -1.52 (inactive); in experiment [9], 0.00366 (inactive); in [10] it was -1.41. In experiment [2], this molecule registered a composite z-score of 0.0861.

In the case of `O=C1C2C=CC(C(O)c3cc(C(F)(F)F)cc(C(F)(F)F)c3)N(n3cnnc3)C2C(=O)N1Cc1ccccc1` (stereo not given), the z-score in [1] is -0.546 (inactive); in experiment [3], 1.56 (inactive); in experiment [4], 1.11 (inactive); in [5], 1.69 (inactive); in experiment [6] it was 0.833 (inactive); in [7], -0.241. For the same molecule, the z-score in [8] is -0.497 (inactive); in experiment [9], -0.889 (inactive); in experiment [10], -0.379. The molecule further gave a composite z-score in experiment [2] of 0.197.

For `COc1ccc(C(O)C2C=CC3C(=O)N(Cc4ccccc4)C(=O)C3N2n2cnnc2)cc1OCc1ccccc1` (stereo not given), the z-score in experiment [1] is 0.209 (inactive); in [3], 1.3 (inactive); in [4], 0.0118 (inactive); in [5], 0.372 (inactive); in [6] it was -1.82 (inactive); in experiment [7] it was 1.42. Moreover, the results for the z-score in experiment [8], in [9] and in [10] were -0.361 (inactive), -0.079 (inactive) and 0.384, respectively. Also, the composite z-score in experiment [2] worked out at 0.142.
